Laboratory results as given in PubChem BioAssay (NCI).
This is part of a sample that, as a whole, favours compounds with a hit. Of some 83,000 tested, about 20% had one in any assay.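 A percent growth of 40 corresponds to 60% growth inhibition; 0 means no net growth; -100 means all cells died. Active threshold: below 10.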 Values without a mark were called inactive. Calls of active or inactive are those of the source.

test system: HL-60(TB) leukemia; assay: NCI-60 one-dose screen, 48 h (100 = growth as untreated, 0 = no growth, -100 = all killed); details: 10 µM unless noted

Q: Which growth does the source give for `CC(=O)O[C@H]1C[C@@]2(C)[C@@H](C[C@@H](O)[C@H]3[C@@]4(C)CC[C@H](N5CCCC5)[C@@H](C)[C@@H]4CC[C@@]32C)/C1=C(\CCC=C(C)C)C(=O)O` here?
A: The growth was -74.3% (active).

Q: How did the growth turn out when `NC(=O)CC(NC(=O)COc1ccc(Cl)cc1Cl)C(=O)O` (stereo not given) was run?
A: The growth was 109%.

Q: `CCCCCCCCCCCCNCCCc1ccccc1` was tested. Which growth did it give?
A: Its growth is 32.3%.

Q: For `Nc1cccc2c1CN(C1CCC(=O)NC1=O)C2=O` (stereo not given), which growth is on record?
A: The growth was 105%.

Q: With `COc1cc(/C=N/OC(=O)Nc2ccccc2)cc(OC)c1OC` as the molecule, how does the growth read?
A: Its growth is 99.2%.

Q: `CC(=O)Nc1c(C)cc(C)cc1C` was tested. Which growth did it give?
A: The growth was 99.8%.

Q: How did the growth turn out when `CCCCNC(=O)c1ccc(OCC)cc1` was run?
A: Its growth is 99.5%.

Q: Which growth does the source give for `O=C(Oc1c(Cl)c(Cl)c(Cl)c(Cl)c1Cl)C1CCCN1C(=O)OCc1ccccc1` (stereo not given) here?
A: Its growth is -12.5% (active).

Q: How did the growth turn out when `CCC(C)C(N)C(=O)NC(CC(N)=O)C(=O)NC(CC(C)C)C(=O)NC(CCCCN)C(=O)NC(C)C(=O)NC(CC(C)C)C(=O)NC(C)C(=O)NC(C)C(=O)NC(CC(C)C)C(=O)NC(C)C(=O)NC(CCCCN)C(=O)NC(CCCCN)C(=O)NC(C(=O)NC(CC(C)C)C(N)=O)C(C)CC` (stereo not given) was run?
A: Its growth is 56.1%.

Q: `COC(=O)[C@H]1CCCN1C(=O)[C@H]1CCCN1C(=O)[C@@H](Cc1c[nH]c2ccccc12)NC(=S)Nc1cc(C(F)(F)F)cc(C(F)(F)F)c1` was tested. Which growth did it give?
A: The growth was 31.2%.

Q: `Nc1c(S(=O)(=O)O)cc2c3c(cccc13)C(=O)OC2=O` was tested. Which growth did it give?
A: The growth was 134%.

Q: With `O=c1cc(-c2ccccc2)nc2cc(-c3ccco3)[nH]n12` as the molecule, how does the growth read?
A: Its growth is 82.7%.

Q: For `CC(C)n1c(NCCc2ccc(O)c(O)c2)nc2c1c(=O)n(C)c(=O)n2C`, which growth is on record?
A: Its growth is 99.3%.

Q: For `C[C@@H]1CN(Cc2ccc(/C=C/c3n[nH]c4ccc5nc(-c6cn[nH]c6C(F)(F)F)c6c(c5c34)CCCC6)cc2)C[C@H](C)O1`, which growth is on record?
A: The growth was 46.7%.

Q: For `COc1ccn2c(C(C)=O)cc(C(=O)c3ccc4c(c3)Sc3ccccc3N4)c2c1`, which growth is on record?
A: Its growth is -9.97% (active).

Q: Which growth does the source give for `COc1cc(C=Nc2oc(-c3ccccc3)c(-c3ccccc3)c2C#N)cc(CN2CCCCC2)c1O` here?
A: The growth was 92.5%.

Q: `CC(C)CCOc1ccc(-c2n[nH]c(C(F)(F)F)c2-c2cncc(C#N)c2)c(O)c1` was tested. Which growth did it give?
A: The growth was 3.64% (active).

Q: How did the growth turn out when `c1coc2occoc=2o1` was run?
A: Its growth is 102%.

Q: For `COc1ccc2c(c1)OC13Oc4cc(OC)ccc4C=C1CCCCC3=C2`, which growth is on record?
A: Its growth is 104%.

Q: Which growth does the source give for `CC(=O)Nc1c(Cl)cc2c(c1Cl)Cc1ccccc1-2` here?
A: Its growth is 99.7%.

Q: For `FC(F)(F)c1cccc(Oc2ccc(Nc3ncnc4ccc(OCCCN5CCOCC5)cc34)cc2Cl)c1`, which growth is on record?
A: Its growth is 32.8%.

Q: With `Oc1[nH]c2ccccc2c1/C=c1/ccc2c(c1)N=C(c1ccc(C(F)(F)F)cc1)N=2` as the molecule, how does the growth read?
A: Its growth is 74.3%.

Q: Which growth does the source give for `Nc1ncc(C#Cc2cncc(NC(=O)c3cccc(C(F)(F)F)c3)c2)c2cccnc12` here?
A: Its growth is 33.2%.

Q: With `CCOc1cccc(-c2nc(N)nc(Nc3ccccc3SSc3ccccc3Nc3nc(N)nc(-c4cccc(OCC)c4)n3)n2)c1` as the molecule, how does the growth read?
A: The growth was 8.5% (active).

Q: `CC1(O)CCC(Nc2cc(-c3ccc(C(F)(F)F)cc3)c(C#N)c3nc4ccccc4n23)CC1` (stereo not given) was tested. Which growth did it give?
A: Its growth is 63%.

Q: With `NC(=O)c1c(NC(=O)c2ccc(Cl)cc2)sc2c1CCC(=O)C2` as the molecule, how does the growth read?
A: Its growth is 48.6%.

Q: `COc1cc(C=Nc2oc(-c3ccccc3)c(-c3ccccc3)c2C#N)cc(CN2CCCC2)c1O` was tested. Which growth did it give?
A: Its growth is 102%.

Q: `CCn1c(SCC(=O)Nc2cc(C(F)(F)F)ccc2Cl)nc2ccccc2c1=O` was tested. Which growth did it give?
A: Its growth is 19.3%.

Q: `C#Cc1cccc(Nc2ncnc3ccc(NC(=O)c4ccccc4)cc23)c1` was tested. Which growth did it give?
A: The growth was 71.9%.

Q: For `Cc1cc(C)c(/C=C2\C(=O)Nc3ccc(NC(=O)CCCCCCC(=O)NO)cc32)[nH]1`, which growth is on record?
A: Its growth is 19.4%.

Q: With `N[C@@H](CC/[N+]([O-])=N/O)C(=O)O` as the molecule, how does the growth read?
A: Its growth is 110%.

Q: For `COc1ccc(Nc2ncc(Br)c(NCCCNC(=O)c3cccs3)n2)cc1`, which growth is on record?
A: Its growth is 17.7%.

Q: Which growth does the source give for `CCCCCCCCCCC(=O)CCCCCCCCCC` here?
A: Its growth is 95.4%.

Q: How did the growth turn out when `O=[N+]([O-])c1c(S(=O)(=O)O)cc2cc(S(=O)(=O)O)ccc2c1[N+](=O)[O-]` was run?
A: The growth was 108%.

Q: With `CC(C)(C)c1ccc(C2CC(=O)C3=C(C2)Nc2ccccc2N(C(=O)c2ccccc2Cl)C3c2ccc(F)cc2)cc1` (stereo not given) as the molecule, how does the growth read?
A: The growth was -19.8% (active).

Q: How did the growth turn out when `C=C[C@]1(C)C=C2CC[C@@H]3C(C)(C)C(=O)CC[C@@]3(C)[C@@H]2CC1` was run?
A: The growth was 101%.

Q: `O=C(Cc1ccc(/C=C/C(=O)c2ncc[nH]2)cc1)Nc1ccc(F)cc1` was tested. Which growth did it give?
A: The growth was -17.3% (active).

Q: With `Nc1ccn(Cc2nnc(CCC(=O)c3nc4ccccc4[nH]3)o2)c(=O)n1` as the molecule, how does the growth read?
A: The growth was 80.5%.

Q: With `Cc1ccc(NC(=O)/C=C/c2ccccc2)c(C(N)=O)c1` as the molecule, how does the growth read?
A: The growth was -25.5% (active).

Q: How did the growth turn out when `O=C1Nc2ccccc2/C1=C/C(=O)c1ccc(N2CCOCC2)cc1` was run?
A: Its growth is 49.8%.
